Reference: PubChem BioAssay (Tox21)
Results filed as inconclusive are left out. Where a call stands in place of a potency, no number is given. Values without a mark were called inactive. The source made the active and inactive calls. Unless noted, calls come from the whole dose curve; as a rule, active = well fitted curve in the direction sought with a large enough effect in the repeat runs; inconclusive = weak or mixed curves; inactive = no such curve, though single readings can be large; an effect the other way counts as inactive or inconclusive.

Tests used:
[1] = qHTS assay to identify small molecule antagonists of the thyroid receptor (TR) signaling pathway - cell viability counter screen (AID 743064); note: nearly all actives have a fitted effect of over 50% in size; note: potency is the fitted concentration of half-maximal effect
How it was run: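 GH3.TRE-Luc rat pituitary cells carrying a TRE-luciferase reporter were treated with compound plus 1 nM T3 (final) for 23.5 h at 37 °C. Viability was then read in the same wells by CellTiter-Fluor fluorescence after a further 30 min.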

[2] = qHTS assay to identify small molecule antagonists of the thyroid receptor (TR) signaling pathway (AID 743065); note: nearly all actives have a fitted effect of over 55% in size; note: potency is the fitted concentration of half-maximal effect
How it was run: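 GH3.TRE-Luc rat pituitary cells carrying two TR response elements driving luciferase were plated for 4 h, given compound plus 1 nM T3 (final), and incubated 23.5 h at 37 C. ONE-Glo luminescence measured reporter inhibition; CellTiter-Fluor fluorescence tracked cytotoxicity.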

[3] = tested on: thyroid hormone receptor (rat, GH3 cells); experiment: qHTS assay to identify small molecule agonists of the thyroid receptor (TR) signaling pathway (AID 743066; calls by dose curve)
[4] = qHTS assay to identify small molecule antagonists of the estrogen receptor alpha (ER-alpha) signaling pathway - cell viability counter screen (AID 743074; calls by dose curve;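 note: HEK293 cells carrying ER-alpha-UAS-bla reporter stimulated with 17beta-estradiol; nearly all actives have a fitted effect of over 45% in size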)
[5] = qHTS assay to identify small molecule antagonists of the estrogen receptor alpha (ER-alpha) signaling pathway using the BG1 cell line - cell viability counter screen (AID 743081);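 note: compound given together with 17beta-estradiol as the ER stimulus; nearly all actives have a fitted effect of over 45% in size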
[6] = qHTS assay to identify small molecule that activate the aryl hydrocarbon receptor (AhR) signaling pathway - cell viability counter screen (AID 743086);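 note: HepG2 liver cells carrying the AhR DRE luciferase reporter; nearly all actives have a fitted effect of over 45% in size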
How it was run: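 HepG2-AhR-luc (HG2L7.5c1) cells, 4000/well, were preincubated 5 h at 37C, exposed to compound in qHTS format for 24 hr at 37C, then given CellTiter-Fluor for 30 min; viability was read as fluorescence in the reporter wells.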

[7] = qHTS assay to identify small molecule antagonists of the peroxisome proliferator-activated receptor gamma (PPARg) signaling pathway - cell viability counter screen (AID 743194); note: nearly all actives have a fitted effect of over 55% in size
How it was run: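 PPARg-UAS-bla HEK293H cells were plated, rested 5 h at 37 C, then treated with compounds plus rosiglitazone (50 nM final) for 17 h at 37 C; viability was then read by CellTiter-Glo luminescence after 30 min at room temperature.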

[8] = qHTS assay for small molecule agonists of the antioxidant response element (ARE) signaling pathway (AID 743202; active = well fitted activation curve with a large enough effect in the signal ratio in the repeat runs, not every such curve was filed as active; the % refers to the signal ratio)
How it was run: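 Following a 16 h, 37 C exposure of reporter HepG2 cells (ARE-driven beta-lactamase, 2,000 cells/well) to compounds, FRET substrate was applied for 2 h at room temperature and fluorescence intensity recorded.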

[9] = qHTS assay for small molecule agonists of the antioxidant response element (ARE) signaling pathway - cell viability counter screen (AID 743203; calls by dose curve; note: nearly all actives have a fitted effect of over 55% in size)
How it was run: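 ATP content via CellTiter-Glo luminescence served as the viability measure. Cells: ARE-bla HepG2, 2,000 per well. Exposure: 16 hrs, 37C/5% CO2.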

[10] = qHTS assay for small molecule activators of the heat shock response signaling pathway - cell viability counter screen (AID 743209); note: nearly all actives have a fitted effect of over 50% in size
How it was run: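 Compounds dissolved in DMSO were added to overnight-plated HSE-bla HeLa cells and left 5 h at 37 C. Cell viability was quantified by luminescence using CellTiter-Glo.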

[11] = qHTS assay for small molecule activators of the heat shock response signaling pathway (AID 743210; active = well fitted activation curve with a large enough effect in the signal ratio in the repeat runs, with a control signal flat, not every such curve was filed as active; the % refers to the signal ratio)
How it was run: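 Heat shock element–beta-lactamase HeLa reporter cells; qHTS with compounds for 5 h at 37 C; detection by FRET substrate fluorescence after 2.5 h at RT.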

Aromatase (Homo sapiens) = Aromatase (Homo sapiens) (UniProt P11511); experiment: qHTS assay to identify aromatase inhibitors (AID 743083); note: nearly all actives have a fitted effect of over 55% in size; note: potency is the fitted concentration of half-maximal effect
[12] = qHTS assay to identify aromatase inhibitors - cell viability counter screen (AID 743084)
[13] = target: Aryl hydrocarbon receptor (Homo sapiens) (UniProt P35869); experiment: qHTS assay to identify small molecule that activate the aryl hydrocarbon receptor (AhR) signaling pathway (AID 743085); note: nearly all actives have a fitted effect of over 15% in size; note: potency is the fitted concentration of half-maximal effect;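 for activation: HG2L7.5c1 human HepG2 liver cells with stably integrated DRE-driven firefly reporter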
How it was run: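 HepG2 cells (HG2L7.5c1) stably carrying a firefly luciferase reporter driven by 20 dioxin responsive elements were exposed to compound for 24 h at 37C after a 5 h settling period; luminescence rise (ONE-Glo) indicated activation.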

[14] = target: Peroxisome proliferator-activated receptor gamma (Homo sapiens) (UniProt P37231); experiment: qHTS assay to identify small molecule agonists of the peroxisome proliferator-activated receptor gamma (PPARg) signaling pathway (AID 743094; active = well fitted activation curve with a large enough effect in the signal ratio in the repeat runs, not every such curve was filed as active; the % refers to the signal ratio)
How it was run: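 Agonism was assessed in a beta-lactamase reporter system, HEK293H cells with a stably integrated UAS-bla construct under PPARg control; the 17 h treatment at 37C preceded a 1 h room-temperature FRET substrate read.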

[15] = target: Peroxisome proliferator-activated receptor gamma (Homo sapiens) (UniProt P37231); experiment: qHTS assay to identify small molecule antagonists of the peroxisome proliferator-activated receptor gamma (PPARg) signaling pathway (AID 743191; calls by dose curve; note: nearly all actives have a fitted effect of over 30% in size; note: potency is the fitted concentration of half-maximal effect)
How it was run: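 GeneBLAzer PPARg UAS-bla HEK293H cells carrying a UAS-driven beta-lactamase reporter were plated at 3000 cells/well, preincubated 5 h at 37C, then given compound for 17 h at 37C; LiveBLAzer B/G FRET substrate was read after 1 h at room temperature.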

[16] = target: Estrogen receptor (Homo sapiens) (UniProt P03372); experiment: qHTS assay to identify small molecule agonists of the estrogen receptor alpha (ER-alpha) signaling pathway (AID 743075; calls by dose curve;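 note: HEK293 GripTite cells with ER-alpha and UAS-driven beta-lactamase reporter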)
[17] = target: Estrogen receptor (Homo sapiens) (UniProt P03372); experiment: qHTS assay to identify small molecule agonists of the estrogen receptor alpha (ER-alpha) signaling pathway using the BG1 cell line (AID 743079); settings: BG1Luc4E2 cells, ERE-luciferase agonist, 22 h; activation: at 70.3 µM (top of the series); note: nearly all actives have a fitted effect of over 20% in size
[18] = qHTS assay to identify small molecule antagonists of the estrogen receptor alpha (ER-alpha) signaling pathway using the BG1 cell line (AID 743080; calls by dose curve;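 note: BG1 cells stimulated with 17beta-estradiol alongside compound; potency is the fitted concentration of half-maximal effect; nearly all actives have a fitted effect of over 25% in size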)
How it was run: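 Quantitative HTS on the Tox21 10K library: BG1 cells with endogenous ER-alpha and ERE-luciferase reporter, 17beta-estradiol stimulation, 21.5 h compound exposure, luminescence endpoint with parallel fluorescence cytotoxicity counter-read.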

Sequence of Aryl hydrocarbon receptor (Homo sapiens) (P35869 whole entry, looked up): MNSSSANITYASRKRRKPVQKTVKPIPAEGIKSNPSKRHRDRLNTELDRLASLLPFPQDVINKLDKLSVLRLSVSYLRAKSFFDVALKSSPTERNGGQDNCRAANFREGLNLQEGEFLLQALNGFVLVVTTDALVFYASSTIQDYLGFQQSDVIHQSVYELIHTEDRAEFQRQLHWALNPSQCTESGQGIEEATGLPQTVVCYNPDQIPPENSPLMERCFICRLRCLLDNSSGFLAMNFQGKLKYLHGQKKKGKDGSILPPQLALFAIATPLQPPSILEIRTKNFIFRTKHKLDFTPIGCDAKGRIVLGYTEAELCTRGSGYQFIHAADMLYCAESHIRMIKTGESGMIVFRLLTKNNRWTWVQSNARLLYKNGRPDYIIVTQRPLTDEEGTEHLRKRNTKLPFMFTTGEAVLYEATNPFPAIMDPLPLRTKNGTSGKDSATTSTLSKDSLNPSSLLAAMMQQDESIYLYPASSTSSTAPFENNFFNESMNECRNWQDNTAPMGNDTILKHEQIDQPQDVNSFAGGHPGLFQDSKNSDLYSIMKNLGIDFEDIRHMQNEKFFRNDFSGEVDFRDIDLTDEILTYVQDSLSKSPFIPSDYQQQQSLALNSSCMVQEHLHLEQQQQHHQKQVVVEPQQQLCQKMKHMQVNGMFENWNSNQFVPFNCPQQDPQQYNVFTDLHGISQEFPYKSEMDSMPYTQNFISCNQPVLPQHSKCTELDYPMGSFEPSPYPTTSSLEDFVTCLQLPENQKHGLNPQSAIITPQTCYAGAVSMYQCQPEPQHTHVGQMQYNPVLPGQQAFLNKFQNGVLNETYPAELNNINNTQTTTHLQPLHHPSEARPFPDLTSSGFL
Sequence of Aromatase (Homo sapiens) (P11511 whole entry, looked up): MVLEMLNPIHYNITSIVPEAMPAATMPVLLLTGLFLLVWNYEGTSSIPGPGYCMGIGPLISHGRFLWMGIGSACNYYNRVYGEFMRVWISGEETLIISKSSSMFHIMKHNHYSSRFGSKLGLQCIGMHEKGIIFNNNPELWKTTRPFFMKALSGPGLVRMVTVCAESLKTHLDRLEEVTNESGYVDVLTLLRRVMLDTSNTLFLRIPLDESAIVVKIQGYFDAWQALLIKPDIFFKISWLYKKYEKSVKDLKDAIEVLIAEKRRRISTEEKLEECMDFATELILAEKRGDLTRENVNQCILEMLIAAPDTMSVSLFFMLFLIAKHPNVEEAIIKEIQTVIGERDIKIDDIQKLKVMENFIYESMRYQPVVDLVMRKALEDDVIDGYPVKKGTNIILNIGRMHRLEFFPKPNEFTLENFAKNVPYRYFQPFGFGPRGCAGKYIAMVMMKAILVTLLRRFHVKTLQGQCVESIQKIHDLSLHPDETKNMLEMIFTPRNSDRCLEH
Sequence of Estrogen receptor (Homo sapiens) (P03372 whole entry, looked up): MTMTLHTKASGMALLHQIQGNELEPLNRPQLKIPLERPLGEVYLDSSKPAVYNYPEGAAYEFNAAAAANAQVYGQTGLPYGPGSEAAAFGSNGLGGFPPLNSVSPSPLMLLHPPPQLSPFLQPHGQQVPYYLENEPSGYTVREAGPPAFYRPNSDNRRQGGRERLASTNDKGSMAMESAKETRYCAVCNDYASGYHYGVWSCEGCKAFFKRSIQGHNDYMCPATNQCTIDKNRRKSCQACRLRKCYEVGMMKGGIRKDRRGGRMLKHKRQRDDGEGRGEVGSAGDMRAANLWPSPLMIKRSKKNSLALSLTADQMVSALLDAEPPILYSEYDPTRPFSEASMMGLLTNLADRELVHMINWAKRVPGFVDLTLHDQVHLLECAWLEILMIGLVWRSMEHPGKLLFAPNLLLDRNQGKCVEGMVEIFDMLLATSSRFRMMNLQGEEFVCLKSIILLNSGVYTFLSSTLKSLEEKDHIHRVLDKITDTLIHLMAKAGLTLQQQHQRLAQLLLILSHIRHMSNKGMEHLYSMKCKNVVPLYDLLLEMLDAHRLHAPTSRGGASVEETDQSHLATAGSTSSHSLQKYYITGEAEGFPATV
Sequence of Peroxisome proliferator-activated receptor gamma (Homo sapiens) (P37231 whole entry, looked up): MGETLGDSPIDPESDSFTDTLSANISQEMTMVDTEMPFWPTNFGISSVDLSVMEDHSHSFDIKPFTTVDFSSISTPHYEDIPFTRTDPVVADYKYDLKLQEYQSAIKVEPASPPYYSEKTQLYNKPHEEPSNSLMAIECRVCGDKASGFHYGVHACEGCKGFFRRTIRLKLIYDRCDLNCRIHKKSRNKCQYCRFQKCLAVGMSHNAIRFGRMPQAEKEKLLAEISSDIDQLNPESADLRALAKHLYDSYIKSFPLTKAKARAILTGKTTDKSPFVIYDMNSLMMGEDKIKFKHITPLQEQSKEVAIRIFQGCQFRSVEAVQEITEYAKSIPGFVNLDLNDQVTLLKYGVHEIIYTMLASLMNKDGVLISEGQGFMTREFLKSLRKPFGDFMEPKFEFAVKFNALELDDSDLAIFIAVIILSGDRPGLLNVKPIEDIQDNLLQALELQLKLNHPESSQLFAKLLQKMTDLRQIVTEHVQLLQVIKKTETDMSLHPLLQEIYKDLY

| SMILES | Potency [1] | Potency [2] | outcome [3] | Potency [4] | Potency [5] | Potency [6] | Potency [7] | Potency [8] | Potency [9] | Potency [10] | Potency [11] | Potency (Aromatase (Homo sapiens)) | Potency [12] | Potency [13] | Potency [14] | Potency [15] | Potency [16] | Potency [17] | Potency [18] |
| --- | --- | --- | --- | --- | --- | --- | --- | --- | --- | --- | --- | --- | --- | --- | --- | --- | --- | --- | --- |
| CCCCCCOC(=O)CCCCCCCC(=O)OCCCCCC | inactive | inactive | inactive | inactive | inactive | inactive | inactive | inactive | inactive | inactive | inactive | – | – | – | – | – | – | – | – |
| Nc1nccs1 | inactive | inactive | inactive | inactive | inactive | inactive | – | inactive | inactive | inactive | – | inactive | inactive | inactive | inactive | – | – | – | – |
| CCC(C)=O | inactive | inactive | inactive | inactive | inactive | inactive | inactive | inactive | inactive | – | inactive | – | inactive | inactive | inactive | inactive | – | – | – |
| Cc1oc(C)c(C(=O)Nc2ccccc2)c1C | inactive | 24.3 µM (active) | inactive | – | – | inactive | inactive | – | – | inactive | inactive | 13.7 µM (active) | inactive | 24.3 µM (active) | – | 24.5 µM (active) | inactive | – | – |
| Nc1nc(Cl)nc2c1ncn2[C@@H]1O[C@H](CO)[C@@H](O)[C@@H]1F | 0.237 µM (active) | 0.133 µM (active) | inactive | – | inactive | inactive | inactive | – | inactive | inactive | inactive | – | inactive | inactive | – | – | inactive | inactive | 3.76 µM (active) |
| CC(=O)[C@H]1CC[C@H]2[C@@H]3C[C@H](C)C4=CC(=O)CC[C@]4(C)[C@H]3[C@@H](O)C[C@]12C | inactive | inactive | inactive | inactive | inactive | inactive | – | inactive | – | inactive | inactive | inactive | inactive | – | inactive | inactive | – | – | – |
| CCCCCCCCSCCO | inactive | inactive | inactive | inactive | inactive | inactive | inactive | inactive | inactive | inactive | inactive | inactive | inactive | inactive | inactive | inactive | – | – | – |
| CC(C)CCCCCOC(=O)CCCCC(=O)OCCCCCC(C)C | inactive | inactive | inactive | inactive | inactive | inactive | inactive | – | – | inactive | inactive | inactive | inactive | inactive | inactive | inactive | – | – | – |
| CCCCN(CCCC)CCCOC(=O)c1ccc(N)cc1 | inactive | inactive | inactive | inactive | – | inactive | inactive | inactive | inactive | inactive | – | inactive | inactive | – | inactive | inactive | – | – | – |
| CCCCC(=O)O[C@]1(C(=O)CO)CC[C@H]2[C@@H]3CCC4=CC(=O)CC[C@]4(C)[C@H]3[C@@H](O)C[C@@]21C | inactive | inactive | inactive | inactive | inactive | inactive | – | inactive | inactive | inactive | inactive | inactive | inactive | inactive | – | – | – | inactive | – |
